Screening results as filed in PubChem.
MsrA inhibitor: bovine MsrA enzyme inhibitors, primary screen, biochemical, absorbance, HTS; AID 651718, 2012; purified bovine MsrA, absorbance read-out; 0.75% of 360,000 active; Methionine sulfoxide reductase A (Bos taurus); inhibition, % at 15.5 µM; in the data active means inhibition above about 4.5%;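 further: 0% = vehicle wells with enzyme and 100% = reference inhibitor wells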
NadD inh: inhibitors of S. aureus NadD, primary screen, biochemical, colorimetric, uHTS; Nicotinate-nucleotide adenylyltransferase NadD (Staphylococcus aureus N315); purified NadD enzyme, colorimetric absorbance read-out; inhibition, % at 20 µM; 0.78% of 360,000 active; in the data active means inhibition above about 26%
rCAG binder: binders of r(CAG) RNA repeats, primary screen, biochemical, fluorescence; r(CAG) RNA repeat, TO-PRO-1 dye displacement fluorescence; inhibition, % at 3 µM; 1.3% of 370,000 active; AID 651821, 2012;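 active means inhibition above the plate cutoff, the mean of all test compounds on that plate plus 3 SD, cut at about 35% in these data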;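 further: 0% = DMSO alone and 100% = 100 µM mitoxantrone as full dye displacement; higher means more dye released from RNA so lower well fluorescence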
MsrA act: bovine MsrA enzyme activators, primary screen, biochemical, absorbance, HTS. 0.3% of 360,000 active. purified bovine MsrA, absorbance read-out. Methionine sulfoxide reductase A (Bos taurus). activation, % at 10.6 µM; in the data active means activation above about 7.5%;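 further: 0% = vehicle and 100% = reference activator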
MsrA activ conf: bovine MsrA activators, retest, confirmation, biochemical, absorbance, HTS | shares compounds with MsrA act | purified bovine MsrA, absorbance read-out | activation, % at 10.6 µM | 12% of 1,000 active | AID 602270, 2012; in the data active means activation above about 4%;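 further: enzyme coupled to thioredoxin and thioredoxin reductase with NADPH; 0% = vehicle wells and 100% = reference activator wells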
NadD conf: inhibitors of S. aureus NadD, confirmation, biochemical, colorimetric, single concentration. shares compounds with NadD inh. purified S. aureus NadD, colorimetric enzyme assay. inhibition, % at 20 µM. 13% of 2,000 active. AID 624309, 2012; in the data active means inhibition mostly above about 42%, no sharp cut-off; inactive means mostly below about 42%
An asterisk follows results filed as active; . = no result given. Compounds with a hit are over-represented: about 2.7% of the library has one in this group of screens.

SMILES	MsrA inhibitor	NadD inh	rCAG binder	MsrA act	others
O=[N+]([O-])c1cccc(C2N3CCCN23)c1 (stereo not given)	-1	-2	-2	-1
O=C1NCN(c2ccccc2)C12CCN(C(c1cccc3ccccc13)c1nnnn1Cc1ccccc1)CC2 (stereo not given)	1	32*	13	-2	NadD conf=18
COC(=O)C1=C(c2ccc(F)cc2OCc2ccccc2)C[C@@H]2CC[C@H]1N2C(=O)NCC1CC1	1	-2	-6	8.4*	MsrA activ conf=0
O=c1[nH]sc2cc(F)ccc12	0	4	0	12*	MsrA activ conf=10*
C/C=C(\C)C(=O)N[C@@H](c1ccccc1)[C@@H](O)C(=O)O[C@H]1C[C@@]2(O)[C@@H](OC(=O)c3ccccc3)C3[C@](C)(C(=O)[C@H](OC(C)=O)C(=C1C)C2(C)C)[C@H](O)C[C@H]1OC[C@@]31OC(C)=O (stereo not given in full)	0	-2	6	10*	MsrA activ conf=-1
O=C(c1cc(Cl)cc(Cl)c1)N1Cc2ccccc2-n2nncc2C1	-2	5	1	1
C[C@H](CO)N1C[C@H](C)[C@@H](CN(C)C(=O)Oc2ccc3ccccc3c2)OCc2cn(nn2)CCCC1=O	0	5	0	-2
O=C1NC(=S)NC(=O)C1=Cc1ccc(Br)s1	0	46*	2	1
COc1ccc(NC2(C#N)CCCCC2)cc1	0	-1	-1	-2
COc1ccc(N2C(=O)/C(=C/c3ccc(C)o3)C(=O)NC2=S)c(OC)c1	-1	-2	44*	-4
CCC(C)n1c(O)c(C=NCCN2CCOCC2)c(=O)[nH]c1=S (stereo not given)	2	-2	-3	-10
O=c1[nH]c2ccccc2n1C1CCN(C(c2ccccc2)c2nnnn2-c2ccc3c(c2)OCCO3)CC1 (stereo not given)	0	31*	8	-1	NadD conf=9
CNC(=S)N1CCn2cccc2C1c1cccnc1 (stereo not given)	2	-4	0	20*	MsrA activ conf=-4
O=C1NCN(c2ccccc2)C12CCN(C(c1ccnc3ccccc13)c1nnnn1Cc1ccccc1)CC2 (stereo not given)	0	5	4	-5
O=P(C(c1ccc2c(c1)OCO2)N1CCOCC1)(N1CCOCC1)N1CCOCC1 (stereo not given)	-1	-1	-2	13*	MsrA activ conf=-3
Cc1ccc2c(c1Cl)NC(C(=O)O)C1CC(Sc3ccccc3[N+](=O)[O-])C(Cl)C21 (stereo not given)	.	36*	.	-2	NadD conf=31
CCCCn1nnnc1C(CC)N1CCC2(CC1)C(=O)NCN2c1ccccc1 (stereo not given)	0	-1	0	-2
O=C1NCN(c2ccccc2)C12CCN(C(c1ccccc1)c1nnnn1-c1ccc3c(c1)OCCO3)CC2 (stereo not given)	1	19	10	-10
Cn1ncnc2c(=O)n(C)c(=O)nc1-2	.	1	.	14*	MsrA activ conf=12*
Cc1ccccc1C(O)(Cc1ccccc1)C1CN2CCC1CC2 (stereo not given)	-1	-5	6	-4
O=S1(=O)N(CCN2CC=C(c3c[nH]c4cc(F)ccc34)CC2)c2cccc3c2N1CCC3	-1	14	21	7.8*	MsrA activ conf=-1
C=CC1CN2CCC1CC2c1[nH]c2ccccc2c1CCO (stereo not given)	0	-4	2	-6
CCCCCn1c(=O)c(C(=O)Nc2ccccc2)c(O)c2ccccc21	0	3	2	0
CCC(C)C(=O)N[C@@H](c1ccccc1)[C@@H](O)C(=O)O[C@H]1C[C@@]2(O)[C@@H](OC(=O)c3ccccc3)C3[C@](C)(C(=O)[C@H](OC(C)=O)C(=C1C)C2(C)C)[C@@H](O)C[C@H]1OC[C@@]31OC(C)=O (stereo not given in full)	0	-1	9	-1
CCOc1ccc(N2C(=O)NC(=O)/C(=C/c3cnc(SC)nc3)C2=O)cc1	1	-5	3	-8
SMILES	MsrA inhibitor	NadD inh	rCAG binder	MsrA act	others
CN1CCc2cc3c(c4c2C1Cc1ccccc1-4)OCO3 (stereo not given)	1	9	-7	48*
CC(C)(C)C(=O)OCC12CCC(O1)C1(C)C(=O)OCC21 (stereo not given)	0	4	0	-2
CCCCCCn1c(=O)c(C(=O)Nc2c(C)n(C)n(-c3ccccc3)c2=O)c(O)c2ccccc21	1	32*	0	-2	NadD conf=7
O=C(O)c1ccc2c(c1)C1C(Cl)C(Sc3ccccc3[N+](=O)[O-])CC1C(c1cccc([N+](=O)[O-])c1)N2 (stereo not given)	.	33*	.	-5
S=C(NCCc1ccccc1)N1Cc2ccccc2-n2nncc2C1	-1	-3	2	-1
O=C1NCN(c2ccccc2)C12CCN(C(c1cccc3ccccc13)c1nnnn1-c1ccc3c(c1)OCCO3)CC2 (stereo not given)	1	31*	3	-4	NadD conf=19
CN1C(=O)/C(=C\c2ccc(Br)s2)C(=O)NC1=S	0	34*	10	-2
O=NN1CCCCC1	0	3	3	-2
Nc1c(C(=O)OCc2ccccc2)c2nc3ccccc3nc2n1Cc1cccs1	2	30*	8	0	NadD conf=23
COC(=O)C1=C(c2ccc(F)cc2OCc2ccccc2)C[C@@H]2CC[C@H]1N2C(=O)NCc1ccccc1	-1	-3	-3	-8
O=c1[nH]c2ccccc2n1C1CCN(C(c2ccccc2OC(F)(F)F)c2nnnn2-c2ccc3c(c2)OCCO3)CC1 (stereo not given)	1	29*	12	-2	NadD conf=11
OCC[n+]1c2ccccc2nc2ccc(N3CCOCC3)cc21	5.8*	-5	-1	21*	MsrA activ conf=10*
O=[N+]([O-])c1ccc(N2CCCC(C(F)(F)F)C2)c2ccncc12 (stereo not given)	-1	3	2	-1
